Screening data (PubChem)
MITF inh: blocks human microphthalmia-associated transcription factor; O75030; AlphaScreen MITF homodimerization, bead proximity signal; inhibition, % at 2.6 µM; 650,000 tested, 0.91% active; in the data active means inhibition above about 50%;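 further: 0% = vehicle wells with protein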
Target sequence (O75030 whole entry, looked up): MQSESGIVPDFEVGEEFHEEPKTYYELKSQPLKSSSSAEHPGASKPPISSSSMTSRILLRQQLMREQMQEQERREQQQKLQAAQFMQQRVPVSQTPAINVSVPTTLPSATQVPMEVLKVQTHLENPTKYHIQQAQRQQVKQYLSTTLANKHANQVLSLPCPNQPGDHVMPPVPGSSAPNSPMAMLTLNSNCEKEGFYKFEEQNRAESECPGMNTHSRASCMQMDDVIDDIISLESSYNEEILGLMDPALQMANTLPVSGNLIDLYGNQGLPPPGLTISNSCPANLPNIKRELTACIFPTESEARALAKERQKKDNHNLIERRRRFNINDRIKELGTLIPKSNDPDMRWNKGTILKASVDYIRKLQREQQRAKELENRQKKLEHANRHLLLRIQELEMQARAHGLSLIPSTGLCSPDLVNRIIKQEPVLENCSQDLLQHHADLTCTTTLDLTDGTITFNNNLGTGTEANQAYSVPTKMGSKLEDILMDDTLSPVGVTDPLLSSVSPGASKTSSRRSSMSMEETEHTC
FBW7 act: activators of human E3 ligase FBW7 | Q969H0 | AlphaScreen FBW7–phospho-cyclin E peptide binding, activator screen | normalized activity (activation), % at 26.1 µM | 650,000 tested, 0.13% active | AID 1259310; in the data active means normalized activity above about 1.9%;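 further: purified mutant Fbw7 with reduced substrate affinity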
GPR151 activ: activates the human receptor GPR151 | Q8TDV0 | PathHunter beta-arrestin GPR151 cells, luminescence | activation, % at 11.2 µM | 650,000 tested, 1% active | AID 1508602; in the data active means activation above about 4.9%;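 further: 0% = median of compound wells and 100% = cells with positive control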
TEAD-YAP block: TEAD-YAP interaction inhibition. inhibition, % at 9.12 µM. HEK-TIYL cells, TEAD-Gal4/YAP UAS-luciferase luminescence. 640,000 tested, 1.4% active. AID 1259422; in the data active means inhibition above about 32%;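 further: 0% = median of test compound wells and 100% = reference inhibitor wells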
GPR151 confirm: human GPR151 activation, confirmation screen | shares compounds with GPR151 activ | GPR151 PathHunter beta-arrestin cells, luminescence, 90 min; % of EA-reagent control over plate median | activation, % at 11.2 µM | 6,700 tested, under 10 active | AID 1508609;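 active means mean percent activation across replicates above the confirmation screen cutoff of 4.91%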
GPR119 counter: counter-screen for GPR151 activators: effect on human GPR119; shares compounds with GPR151 activ; GPR119 PathHunter beta-arrestin cells, luminescence, 90 min; 0 = compound-well median, 100 = enzyme-acceptor control; activation, % at 11.2 µM; 6,700 tested, 0.3% active;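 active means mean percent activation in the counterscreen above 29.09%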;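 further: counterscreen on off-target GPR119 to flag nonselective hits from the GPR151 activator screen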
* = called active by the depositor; x = no result shown. Sampled rows, rich in hits. Any-hit rate of the full collection: about 3.5%.

SMILES	MITF inh	FBW7 act	GPR151 activ	TEAD-YAP block	GPR151 confirm	GPR119 counter
O=C1c2ccc([N+](=O)[O-])cc2C(=O)N1CCCCN1C(=O)c2ccc([N+](=O)[O-])cc2C1=O	0	0	2	1	x	x
Cc1cc(N/N=C\c2ccccc2)nc(-c2ccccc2O)n1	6	0	0	15	x	x
Cn1c(=O)c2c(ncn2CC(=O)Nc2ccccc2)n(C)c1=O	-3	0	3	-17	x	x
COC(=O)c1ccc(NC(=O)CN(c2ccc(F)cc2)S(C)(=O)=O)cc1	1	1	-1	-11	x	x
CCOc1ccc(-c2cccc(NC(=O)COc3ccc(C(=O)c4ccccc4)cc3)c2)nn1	21	0	7.3*	5	-1	-1
COc1ccccc1CNS(=O)(=O)c1ccc2c(c1)oc(=O)n2C	18	0	5.9*	2	-1	-9
Cc1ccc(-n2c(SCc3cccc([N+](=O)[O-])c3)nc3[nH]ncc3c2=O)cc1Cl	-4	0	4.9*	16	0	-3
COC(=O)c1ccc2c(c1)C(C)(C)C1(C=Cc3cc([N+](=O)[O-])ccc3O1)N2C (centres undefined)	10	0	5.3*	3	1	10
CC(C)N(CCNc1ncnc2nc(Nc3nccc4ccccc34)[nH]c12)C(C)C	9	0	6.1*	-3	0	-5
Cn1c(=O)cc(N2CCCCC2)n(Cc2ccc(F)cc2F)c1=O	-6	0	5.7*	-10	-2	-8
O=C(NCC1CCCO1)c1cc(=O)[nH]c2ccc(Br)cc12 (centres undefined)	12	0	6.7*	2	-1	-15
Fc1cccc2sc(Nc3nc(-c4ccccn4)cs3)nc12	19	-1	7.6*	50*	0	0
CCCCN(CC)c1ncnc2scc(-c3ccccc3)c12	-9	0	8.0*	6	0	-11
O=C(O)c1ccc(-c2cnc3ccc(NCc4ccc5c(c4)OCO5)nn23)cc1	-16	0	-1	-3	x	x
Cc1ccc(C(=O)/C=C/Nc2ccccc2O)cc1	-31	0	-2	4	x	x
COc1ccc(-c2cc(C(=O)NN)c3cc(Br)ccc3n2)cc1	12	0	5.0*	1	-1	-7
O=C(Nc1nc(SCc2ccc(F)cc2)ns1)c1cc(F)c(F)cc1Cl	-1	0	8.4*	27	0	-5
O=C(Cc1ccccc1)Nc1cnn(-c2cccc(C(=O)Nc3ccc(Cn4ccnc4)cc3)c2)c1	-4	0	0	3	x	x
CC1=C(C(=O)OCCc2ccccc2)C(c2ccc(C)s2)NC(=O)N1 (centres undefined)	-7	0	5.1*	2	0	-13
C#CCOc1cc(OC)c(OC)c(OC)c1	8	0	5.6*	2	-1	-5
FC(F)(F)c1ccc(Nc2nc(NCc3cccnc3)c3ncn(-c4ccccc4)c3n2)cc1	16	0	-1	11	x	x
O=S(=O)(c1ccc(S(=O)(=O)N2CCC3(CC2)OCCO3)cc1)N1CCCC1	7	0	-1	-3	x	x
CC(Nc1ccc(S(C)(=O)=O)cc1)c1ccccc1 (centres undefined)	-4	0	0	1	x	x
O=C(O)c1cc([N+](=O)[O-])cc([N+](=O)[O-])c1N1CCN(CCO)CC1	17	0	5.3*	8	1	8
Cc1ccc(S(=O)(=O)CCC(=O)Nc2ccc(F)cc2Cl)cc1	-6	0	-1	-3	x	x
SMILES	MITF inh	FBW7 act	GPR151 activ	TEAD-YAP block	GPR151 confirm	GPR119 counter
Cn1cccc1/C=C1\Cc2ccccc2C1=O	2	0	-4	-28	x	x
O=C(CCCC(=O)N(CC(=O)NC1CCCCC1)CC1CCCO1)Nc1ccccn1 (centres undefined)	-1	0	8.7*	0	1	8
COCCn1c(=NC(=O)CN2C(=O)CCC2=O)sc2cc(Br)ccc21	0	0	0	1	x	x
CC(C)(C)C(=O)N1CCc2nc3ccccn3c(=O)c2C1	-4	0	6.8*	3	0	-5
Oc1ccccc1/C=N/Nc1cc(N2CCCCC2)nc(N2CCCCC2)n1	20	0	1	0	x	x
CCOC(=O)c1ccccc1NC(=O)/C(C#N)=C/c1cccs1	21	0	0	-2	x	x
O=[N+]([O-])c1ccc(OCCCn2cncn2)cc1	-2	0	3	11	x	x
COc1ccccc1NCC(=O)N/N=C/c1cc(Br)ccc1O	15	0	9.8*	24	0	-18
Cn1nccc1Nc1ccc(N2CCC(C(=O)NCc3cccc(C(F)(F)F)c3)CC2)nn1	-3	0	5.2*	11	1	1
C/C(=C/C(=O)c1ccc(Cl)cc1)Nc1cccc(O)c1	12	0	5.8*	-9	-1	-10
CCc1c(C(=O)NCc2ccc(F)cc2)[nH]c(C)c1C(C)=O	-7	0	0	-10	x	x
CSc1ncc(C(=O)Nc2cc(C)cc(C)c2)c(C)n1	-5	0	-1	-5	x	x
O=C(NCC1CCOCC1)C1CC(Cc2cccc(F)c2)=NO1 (centres undefined)	0	0	2	-58	x	x
COC(=O)C(Cc1c[nH]c2ccccc12)NC(=O)C(=O)c1c(C)[nH]c2ccccc12 (centres undefined)	8	0	6.9*	3	0	6
CCc1cccc(C)c1NC(=S)NN	16	0	6.2*	7	-1	-10
CN1CCC(Oc2ccnc(C(=O)Nc3ccc4[nH]ncc4c3)c2)CC1	10	1	-1	10	x	x
CCn1nc(C)c(CN2CCOc3ccc(C(C)(O)COc4ccccc4)cc3C2)c1C (centres undefined)	-11	0	6.3*	-1	-1	-13
Cc1nc(NC(=O)/C=C/c2ccccc2)sc1C(=O)Nc1cccnc1	-7	0	9.1*	12	0	-5
Cc1cccc(NC(=O)COc2ccc(S(=O)(=O)NC3CCCCC3)cc2)c1	-2	0	1	4	x	x
CCOC(=O)CN1C(=O)c2ccccc2S1(=O)=O	-2	0	0	0	x	x
COC(=O)C(NC(=O)c1cccs1)C12CC3CC(CC(C3)C1)C2 (centres undefined)	3	0	5.1*	-4	0	-7
CC(=O)N1CCc2cc(S(=O)(=O)NCCC(=O)NCCc3ccc(Cl)cc3)ccc21	-7	0	6.5*	28	0	0
CSc1ccccc1NC(=O)N1CCCC(N(C)CCc2ccccn2)C1 (centres undefined)	-3	0	5.2*	-4	-1	-14
COc1ccc(OC)c(NC(=O)COc2ccc(Br)cc2C(C)(C)C)c1	-2	0	5.9*	9	1	15
Cc1ccc(S(N)(=O)=O)c(C)c1NS(C)(=O)=O	13	0	-1	2	x	x
